Our source for the growth inhibition, inhibition and outcome values is PubChem BioAssay.

A short description of experiment [1]: antimalarial activity against Dd2 strain (AID 2302;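 active means growth inhibition above 50% at the single 2 µM test dose, taken to imply half-maximal potency below 2 µM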;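 further: 0% = DMSO untreated growth and 100% = chloroquine plus artemisinin killed control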). The note with it: P. falciparum Dd2 in RBCs, LDH growth readout, 72 h; at 2 µM; stronger effect = higher value.
The nature of experiment [2]: HepG2 cytotoxicity, primary screen, cytotoxicity control for P. falciparum antimalarial project, cell-based, ATP luminescence (AID 2303;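 active means inhibition above 50%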;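 further: 0% = DMSO wells and 100% = digitonin-killed cells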). The conditions noted are these: HepG2 viability, 24-48 h, at 10 µM, stronger effect = higher value.
Experiment [3] deals with L-lactate dehydrogenase (Plasmodium falciparum (isolate CDC / Honduras)) (UniProt Q27743). Description: PfLDH activity inhibition – cell lysate, 3D7 strain, counter-screen for P. falciparum growth inhibition project (AID 2304).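 Further: 0% = vehicle and 100% = reference inhibitor.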 The conditions noted are these: P. falciparum 3D7 crude extract, LDH APAD/NBT absorbance; at 2 µM; stronger effect = higher value. Background: A counterscreen serves to expose hits that act by an unwanted route or on another target.
Sequence of L-lactate dehydrogenase (Plasmodium falciparum (isolate CDC / Honduras)) (Q27743 whole entry, looked up): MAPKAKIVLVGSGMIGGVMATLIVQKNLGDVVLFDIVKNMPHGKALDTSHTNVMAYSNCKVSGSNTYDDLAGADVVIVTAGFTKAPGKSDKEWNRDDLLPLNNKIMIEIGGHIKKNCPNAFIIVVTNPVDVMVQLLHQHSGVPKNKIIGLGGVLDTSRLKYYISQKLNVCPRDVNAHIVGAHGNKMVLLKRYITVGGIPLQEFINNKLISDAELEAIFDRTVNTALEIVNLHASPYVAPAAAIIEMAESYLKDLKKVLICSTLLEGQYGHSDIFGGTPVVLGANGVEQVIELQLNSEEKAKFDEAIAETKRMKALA

A short description of experiment [4]: inhibition of 3D7 malaria parasite growth – strain 3D7 (AID 2306).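 Further: 0% = DMSO wells and 100% = chloroquine plus artemisinin control wells.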 The note with it: P. falciparum 3D7 erythrocytic growth, LDH absorbance, 72 h; at 2 µM; stronger effect = higher value.
In experiment [5] the target is Calcium-dependent protein kinase 1 (Plasmodium falciparum (isolate 3D7)) (UniProt P62344). Kind of experiment: PfCDPK1 kinase inhibitors, biochemical, TCAMS library (AID 1159585; cut-off not given, nearly all actives have IC50 up to about 0.98 µM;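 further: inhibitors leave more ATP so luminescence rises with inhibition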). The conditions noted are these: recombinant PfCDPK1, Kinase-Glo ATP depletion luminescence.
Sequence of Calcium-dependent protein kinase 1 (Plasmodium falciparum (isolate 3D7)) (P62344 whole entry, looked up): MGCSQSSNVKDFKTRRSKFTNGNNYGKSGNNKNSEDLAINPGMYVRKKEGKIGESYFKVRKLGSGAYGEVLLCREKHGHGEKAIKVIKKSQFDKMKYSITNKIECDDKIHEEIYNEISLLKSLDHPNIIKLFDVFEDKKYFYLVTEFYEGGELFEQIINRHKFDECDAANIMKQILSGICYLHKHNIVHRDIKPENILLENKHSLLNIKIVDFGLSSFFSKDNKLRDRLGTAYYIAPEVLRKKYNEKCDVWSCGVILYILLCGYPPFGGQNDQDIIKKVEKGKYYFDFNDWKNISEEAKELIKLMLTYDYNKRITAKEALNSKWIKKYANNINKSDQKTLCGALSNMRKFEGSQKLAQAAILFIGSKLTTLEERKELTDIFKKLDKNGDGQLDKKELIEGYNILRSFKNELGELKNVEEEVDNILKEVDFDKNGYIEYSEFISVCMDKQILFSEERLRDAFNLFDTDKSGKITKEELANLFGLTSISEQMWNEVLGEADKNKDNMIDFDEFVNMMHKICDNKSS
The target of experiment [6] is Plasmodium falciparum protein kinase 6 (PK6, PF3D7_1337100) (UniProt Q8IDW1). Description: PfPK6 kinase inhibitors, biochemical, TCAMS library (AID 1159586). The conditions noted are these: recombinant PfPK6, Kinase-Glo ATP depletion luminescence.
Sequence of Plasmodium falciparum protein kinase 6 (PK6, PF3D7_1337100) (Q8IDW1 1-305): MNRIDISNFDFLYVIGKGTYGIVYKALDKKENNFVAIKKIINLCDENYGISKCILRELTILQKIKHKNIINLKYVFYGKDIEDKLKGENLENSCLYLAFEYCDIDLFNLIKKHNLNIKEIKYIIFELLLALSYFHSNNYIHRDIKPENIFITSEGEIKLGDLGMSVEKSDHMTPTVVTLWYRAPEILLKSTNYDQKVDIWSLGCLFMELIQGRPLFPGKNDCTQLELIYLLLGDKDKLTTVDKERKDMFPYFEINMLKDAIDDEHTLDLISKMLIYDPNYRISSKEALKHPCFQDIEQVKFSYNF
Experiment [7] concerns the target Protein kinase 7 (PK7), Plasmodium falciparum 3D7 (PF3D7_0213400) (UniProt Q7YTF7). Description: inhibition of Plasmodium PK7 catalytic activity – biochemical, TCAMS antimalarial set, Kinase-Glo luminescence (AID 1159587). The note with it: recombinant PfPK7, Kinase-Glo ATP depletion luminescence.
Experiment [8] deals with Calcium-dependent protein kinase 4 (Plasmodium falciparum (isolate 3D7)) (UniProt Q8IBS5). Description: PfCDPK4 kinase inhibitors, biochemical, TCAMS library (AID 1159588; cut-off not given, nearly all actives have IC50 up to about 0.91 µM). The note with it: recombinant PfCDPK4, Kinase-Glo ATP depletion luminescence. A general note: Kinase-Glo measures the ATP left after a reaction by luminescence.
Sequence of Calcium-dependent protein kinase 4 (Plasmodium falciparum (isolate 3D7)) (Q8IBS5 whole entry, looked up): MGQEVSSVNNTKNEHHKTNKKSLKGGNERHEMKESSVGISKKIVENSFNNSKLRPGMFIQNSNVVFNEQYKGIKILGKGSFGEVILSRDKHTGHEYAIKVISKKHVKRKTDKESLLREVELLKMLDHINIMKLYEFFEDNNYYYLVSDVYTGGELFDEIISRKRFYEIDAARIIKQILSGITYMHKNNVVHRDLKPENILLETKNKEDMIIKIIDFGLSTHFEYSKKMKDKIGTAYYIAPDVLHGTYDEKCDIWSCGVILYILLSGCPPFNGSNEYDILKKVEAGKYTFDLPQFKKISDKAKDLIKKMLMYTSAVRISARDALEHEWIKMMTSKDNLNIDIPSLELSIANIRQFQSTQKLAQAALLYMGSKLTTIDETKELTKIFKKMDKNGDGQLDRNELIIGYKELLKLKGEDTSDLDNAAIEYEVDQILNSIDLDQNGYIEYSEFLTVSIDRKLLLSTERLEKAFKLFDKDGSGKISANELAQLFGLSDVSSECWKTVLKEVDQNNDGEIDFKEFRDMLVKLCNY

The structures appear in SMILES notation. Unmarked numbers belong to inactive results. For some assays here: Measured potencies and affinities stand elsewhere. Calls of active or inactive are those of the source. Unless noted, how the calls were made is not given here.

Sequence of Protein kinase 7 (PK7), Plasmodium falciparum 3D7 (PF3D7_0213400) (Q7YTF7 1-343): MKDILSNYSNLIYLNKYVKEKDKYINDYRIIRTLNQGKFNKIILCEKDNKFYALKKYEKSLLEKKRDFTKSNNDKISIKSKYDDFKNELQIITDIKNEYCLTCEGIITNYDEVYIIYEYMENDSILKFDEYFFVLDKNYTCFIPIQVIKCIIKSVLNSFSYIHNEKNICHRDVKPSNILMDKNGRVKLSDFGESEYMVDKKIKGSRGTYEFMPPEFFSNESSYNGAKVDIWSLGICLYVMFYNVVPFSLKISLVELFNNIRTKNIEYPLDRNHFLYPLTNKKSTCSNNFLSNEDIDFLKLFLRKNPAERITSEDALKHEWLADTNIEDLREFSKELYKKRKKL

As a reminder, the inhibition is the change of the read-out against control, counted positive when it falls. Regarding `Cc1[nH]c2ccccc2c1C(=O)CSc1nn(-c2ccccc2)c(=S)s1`, the growth inhibition is 99% (active) in experiment [1] and 100% (active) in experiment [4]. For the same compound, the inhibition in experiment [2] is -6%; in experiment [3], -1%. Further, the outcome in experiment [5], in experiment [6], in experiment [7] and in experiment [8] was inactive.

Take `COc1ccc2ncc(F)c(CCN3CCC4(CC3)COC(c3cc5c(cn3)OCCO5)=N4)c2n1`: the growth inhibition in experiment [1] was 83% (active); in experiment [4], 89% (active). Moreover, the inhibition in experiment [2] is 79% (active); in experiment [3], 5%. The outcome in experiment [5], in experiment [6], in experiment [7] and in experiment [8] was inactive.

Regarding `N#Cc1ccc2c(c1)CCN(CCCn1c(-c3ccc4ccccc4c3)nc3ccncc31)CC2`, the growth inhibition in experiment [1] is 97% (active); in experiment [4], 102% (active). Besides, the inhibition in experiment [2] is 38%; in experiment [3], 4%. The outcome in experiment [5], in experiment [6], in experiment [7] and in experiment [8] was inactive.

For `CN(Cc1cccc(F)c1)C1CCN(c2cc(NC(=O)c3cccc(F)c3)ccn2)CC1`, the results for the growth inhibition in experiment [1] and in experiment [4] were 13% and 94% (active), respectively. The figures for the inhibition in experiment [2] and in experiment [3] were 12% and 3%, respectively. For the same compound, the outcome in experiment [5], in experiment [6], in experiment [7] and in experiment [8] was inactive.

With `COc1ccc(S(=O)(=O)NCC2CCCN(CCCCCNC(=O)/C=C/c3ccc(Cl)c(Cl)c3)C2)cc1` (configuration not stated), the growth inhibition in experiment [1] is 1%; in experiment [4], 81% (active). The inhibition in experiment [2] was 53% (active); in experiment [3], 1%. Moreover, the outcome in experiment [5], in experiment [6], in experiment [7] and in experiment [8] was inactive.

`CS(=O)(=O)CCOCc1ccc(-c2ccc3ncnc(Nc4ccc(OCc5cccc(F)c5)c(Cl)c4)c3c2)o1`: the growth inhibition was 43% in experiment [1] and 96% (active) in experiment [4]. Further, the figures for the inhibition in experiment [2] and in experiment [3] were 1% and 5%, respectively. The outcome in experiment [5], in experiment [6], in experiment [7] and in experiment [8] was inactive.

Turning to `CCCCCCn1c(Sc2ccc(C#N)c([N+](=O)[O-])c2)nnc1-c1cccc(Cl)c1`, the results for the growth inhibition in experiment [1] and in experiment [4] were 90% (active) and 96% (active), respectively. The results for the inhibition in experiment [2] and in experiment [3] were 17% and 1%, respectively. The outcome in experiment [5], in experiment [6], in experiment [7] and in experiment [8] was inactive.

Consider `CCc1c[nH]c2c(N3CCCS3(=O)=O)cc(C(=O)N[C@@H](Cc3ccccc3)[C@H](O)CNC3CCCCC3)cc12`, for which the growth inhibition in experiment [1] was 89% (active); in experiment [4], 99% (active). Besides, the inhibition in experiment [2] is 6%; in experiment [3], -7%. Moreover, the outcome in experiment [5], in experiment [6], in experiment [7] and in experiment [8] was inactive.

As for `O=C(Nc1ccc(Br)c(C(F)(F)F)c1)c1cccc([N+](=O)[O-])c1`, the growth inhibition in experiment [1] is 3%; in experiment [4], 94% (active). Further, the inhibition was 24% in experiment [2] and -7% in experiment [3]. Also, the outcome in experiment [5], in experiment [6], in experiment [7] and in experiment [8] was inactive.

Take `O=C(Nc1ccc(N2CCCCC2)c(Cl)c1)c1ccco1`: the growth inhibition in experiment [1] was 95% (active); in experiment [4], 96% (active). In addition, the inhibition was -1% in experiment [2] and -6% in experiment [3]. The outcome in experiment [5], in experiment [6], in experiment [7] and in experiment [8] was inactive.

In the case of `CCN(Cc1ccccc1)C1CCN(Cc2cc(Br)ccc2O)CC1`, the growth inhibition in experiment [1] and in experiment [4] was 97% (active) throughout. Moreover, the inhibition in experiment [2] is 6%; in experiment [3] it was -1%. Further, the outcome in experiment [5], in experiment [6], in experiment [7] and in experiment [8] was inactive.

`c1ccc2c(NCCc3cnc[nH]3)c3ccccc3nc2c1`: the growth inhibition is -1% in experiment [1] and 91% (active) in experiment [4]. The inhibition in experiment [2] is 20%; in experiment [3], 6%. In addition, the result in experiment [5], in experiment [6], in experiment [7] and in experiment [8] was inactive.

Consider `NC(=O)c1cccc(Nc2nccc(Nc3ccc(Oc4cccc(Cl)c4)c(Cl)c3)n2)c1`, for which the figures for the growth inhibition in experiment [1] and in experiment [4] were 12% and 93% (active), respectively. In addition, the inhibition is -3% in experiment [2] and 1% in experiment [3]. For the same compound, the outcome in experiment [5], in experiment [6], in experiment [7] and in experiment [8] was inactive.

Regarding `CCNc1cc(C(=O)N[C@@H](Cc2ccccc2)[C@H](O)CNCc2cccc(OC)c2)c(OC)c(N2CCCCS2(=O)=O)c1`, the growth inhibition in experiment [1] is 96% (active); in experiment [4], 97% (active). The inhibition was 11% in experiment [2] and -8% in experiment [3]. Besides, the result in experiment [5], in experiment [6], in experiment [7] and in experiment [8] was inactive.

As to `COc1ccc(CC(Cc2ccc(OC)cc2)NCC(O)c2cccc(Cl)c2)cc1` (configuration not stated), the growth inhibition in experiment [1] was 98% (active); in experiment [4], 100% (active). Further, the inhibition in experiment [2] was 11%; in experiment [3] it was -4%. In addition, the outcome in experiment [5], in experiment [6], in experiment [7] and in experiment [8] was inactive.

Consider `Cc1ccc(CN2CCN(CC(O)COc3ccc4c(c3)CCC4)CC2)cc1` (configuration not stated), for which the growth inhibition in experiment [1] was -4%; in experiment [4], 95% (active). The inhibition in experiment [2] was -15%; in experiment [3], -3%. Moreover, the outcome in experiment [5], in experiment [6], in experiment [7] and in experiment [8] was inactive.

Take `CCOC(=O)C(C(=O)OCC)c1nc(C)ns1`: the growth inhibition in experiment [1] was -3%; in experiment [4], 99% (active). Further, the inhibition was 10% in experiment [2] and -3% in experiment [3]. In addition, the result in experiment [5], in experiment [6], in experiment [7] and in experiment [8] was inactive.

Turning to `C[C@@H](N)C#Cc1cc2c(Nc3ccc(OCc4cccc(F)c4)c(Cl)c3)ncnc2s1`, the results for the growth inhibition in experiment [1] and in experiment [4] were 23% and 89% (active), respectively. Besides, the inhibition in experiment [2] is 17%; in experiment [3], -5%. Moreover, the result in experiment [5], in experiment [6], in experiment [7] and in experiment [8] was inactive.

As to `CN(N=Cc1ccccc1)C(N)=NCCCC#Cc1cccc(CN2CCCC2)c1`, the growth inhibition in experiment [1] is 3%; in experiment [4], 89% (active). In addition, the figures for the inhibition in experiment [2] and in experiment [3] were 16% and -2%, respectively. The outcome in experiment [5], in experiment [6], in experiment [7] and in experiment [8] was inactive.
